Beta apoptosis = blocks beta cell apoptosis. INS-1E cytokine-induced death, ATP luminescence, 48 h; percent of positive-control rescue, neutral wells zero. 300,000 tested, 0.8% active. AID 435005. protection from apoptosis, % (test concentration not listed);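 active means Every replicate reaches about 75%, or at least half do and their mean reaches it too, limit read from the data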;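 further: 0% = cytokine-treated negative control wells and 100% = positive control rescue; higher means more ATP so stronger rescue from cytokine killing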
Mdm2-MdmX inh = human Mdm2/MdmX binding inhibition. 330,000 tested, 3% active. SaOS-2 split-luciferase Mdm2/MdmX complementation, luminescence. O15151+Q00987. inhibition, % at 8 µM;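 active means inhibition of at least 50% at 8 µM in the primary screen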
Target sequence (O15151 whole entry, looked up): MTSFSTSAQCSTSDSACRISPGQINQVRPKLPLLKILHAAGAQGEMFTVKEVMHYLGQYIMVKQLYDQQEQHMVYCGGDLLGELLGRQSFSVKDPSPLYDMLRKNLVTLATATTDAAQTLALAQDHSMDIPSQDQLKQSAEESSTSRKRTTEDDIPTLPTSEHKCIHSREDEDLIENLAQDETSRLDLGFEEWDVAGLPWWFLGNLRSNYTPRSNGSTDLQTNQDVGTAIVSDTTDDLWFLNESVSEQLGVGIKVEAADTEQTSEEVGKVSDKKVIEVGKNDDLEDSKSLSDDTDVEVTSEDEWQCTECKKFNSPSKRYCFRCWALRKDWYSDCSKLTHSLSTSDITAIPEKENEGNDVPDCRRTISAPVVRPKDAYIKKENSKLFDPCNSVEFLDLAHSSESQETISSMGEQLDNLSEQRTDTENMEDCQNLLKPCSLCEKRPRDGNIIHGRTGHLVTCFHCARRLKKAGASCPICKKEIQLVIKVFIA
Target sequence (Q00987 whole entry, looked up): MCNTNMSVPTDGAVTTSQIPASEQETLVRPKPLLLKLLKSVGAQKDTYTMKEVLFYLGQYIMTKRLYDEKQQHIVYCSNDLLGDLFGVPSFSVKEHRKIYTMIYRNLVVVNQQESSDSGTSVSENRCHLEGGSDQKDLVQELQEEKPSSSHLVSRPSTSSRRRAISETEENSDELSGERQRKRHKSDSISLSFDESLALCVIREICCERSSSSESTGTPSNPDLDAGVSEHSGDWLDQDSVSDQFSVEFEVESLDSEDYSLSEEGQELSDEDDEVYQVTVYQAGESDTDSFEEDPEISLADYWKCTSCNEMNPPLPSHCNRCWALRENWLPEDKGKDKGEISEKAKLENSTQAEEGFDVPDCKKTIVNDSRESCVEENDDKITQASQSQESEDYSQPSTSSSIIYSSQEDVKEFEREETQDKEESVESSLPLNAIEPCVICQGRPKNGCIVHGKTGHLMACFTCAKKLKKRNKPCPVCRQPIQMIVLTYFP
PAX8 reporter = lowers PAX8-driven luciferase in RMG-I cells; RMG-I TPO-luciferase reporter, SteadyGlo, 24 h; inhibition, % at 12.6 µM; 360,000 tested, 1.2% active; AID 652154;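 active means mean replicate inhibition at least 60% with every replicate also reaching 60%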;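 further: luciferase light reporting Pax8 driven TPO promoter activity; plate controls were median of neutral control wells for no effect and mitoxantrone controls for full effect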
Gli-Sufu antag = blocks Gli-Sufu signaling in a luciferase reporter | 340,000 tested, 0.74% active | inhibition, % at 5 µM | Sufu-KO-LIGHT fibroblasts, Gli luciferase reporter luminescence | AID 588413;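 active means inhibition above about 55%, limit read from the data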;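 further: 0% = DMSO-treated cells and 100% = wells with medium but no cells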
Shn3 inh set2 = inhibitors of Schnurri-3 3'UTR reporter in osteoblasts | AID 588674 | 360,000 tested, 0.52% active | Clone20 osteoblast Shn3 3'UTR firefly luciferase, 24 h | inhibition, % at 12.5 µM;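 active means mean inhibition of at least 75% with every replicate also reaching 75%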;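 further: 0% = median of neutral control wells and 100% = pilot-screen positive control compound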
CSC inhib = blocks cancer stem cells. cancer stem cell-like cells viability, luminescence. inhibition, % at 7.5 µM. 300,000 tested, 1.1% active; in the data active means inhibition above about 75%; tested in HMLE shEcad cells
Mdm2 MdmX conf = confirmation of human Mdm2/MdmX interaction inhibitors | shares compounds with Mdm2-MdmX inh | Mdm2-MdmX binding, luminescent assay | inhibition, % at 8 µM | 10,000 tested, 55% active; in the data active means inhibition above about 40%
Full FLuc ctr = counter-screen for Mdm2/MdmX inhibitors: full-length luciferase; inhibition, % at 8 µM; 6,200 tested, 77% active; SaOS-2 full-length luciferase counterscreen, luminescence; shares compounds with Mdm2-MdmX inh;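 active means mean inhibition at 8 µM reaching about 37%, which flags the compound as non-specific, limit read from the data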;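 further: p53-null SaOS-2 cells with luciferase driven by a doxycycline-inducible promoter; compound on cells about two nights before reading with doxycycline added after day one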
An asterisk follows results filed as active; · = not tested or not shown. Only some compounds are listed: those with a hit (about 4% of all), similar ones and a draw of the others.

SMILES	Beta apoptosis	Mdm2-MdmX inh	PAX8 reporter	Gli-Sufu antag	Shn3 inh set2	CSC inhib	Mdm2 MdmX conf	Full FLuc ctr
Cc1nc(SCC(=O)NCC2CCCO2)c2c3c(sc2n1)CCC3 (stereo unspecified)	5.1	24.1	-6.8	5.7	13.9	-11.8	·	·
CCOc1ncccc1C(=O)Nc1cc(S(=O)(=O)N2CCCCC2)ccc1C	1.6	-6.6	13.8	3.7	9.2	·	·	·
O=c1c(Cl)c(Cl)cnn1Cc1ccc(F)cc1	111.6*	93.4*	55.2	-3.9	-2.8	-23.3	34.6	·
Cc1nnc(SC(=O)N2c3ccccc3Sc3ccccc32)s1	-11.8	96.9*	·	11.9	61.6	53.0	97.6*	51.8*
C[C@@H]1CCCCO[C@@H](CN(C)C(=O)NC2CCCCC2)[C@@H](C)CN([C@H](C)CO)C(=O)c2cc(NS(=O)(=O)c3ccc(Cl)cc3)ccc2O1	·	·	-19.7	·	·	·	·	·
COC(=O)NC(=C(Cl)Cl)S(=O)(=O)c1ccccc1	·	54.6*	·	·	22.0	21.0	15.3	·
C=CCC[C@H](Cc1ccc(F)cc1)C(=O)OC[C@@H](NC(=O)[C@@H](CC=C)CC(=O)N(CCO)Cc1ccccc1)C(C)(C)C	3.9	50.3*	64.1*	6.0	35.4	50.7	15.3	·
COc1ccc(S(=O)(=O)N(C)C[C@@H]2OCCCC[C@H](C)Oc3ccc(NC(=O)Nc4c(C)noc4C)cc3C(=O)N([C@H](C)CO)C[C@@H]2C)cc1	·	·	1.4	·	·	·	·	·
C[C@H](NC(=O)C[C@@H]1C=C[C@H](NC(=O)c2cccnc2)[C@@H](CO)O1)c1ccccc1	·	·	-9.5	·	·	·	·	·
Cc1cc(=O)oc2cc(OCc3cc4c(cc3Cl)OCO4)ccc12	8.3	89.1*	·	-29.6	-20.0	-12.9	-17.6	·
Cc1cccc(S(=O)(=O)N2C[C@H]3[C@@H](c4ccccc42)[C@H](CO)N3C(=O)c2ccccc2)c1	·	·	20.2	·	·	·	·	·
COc1ccc(Nc2nnc(SC(C(=O)Nc3cc(C)ccc3C)c3ccccc3)s2)cc1 (stereo unspecified)	15.2	83.9*	39.3	41.1	18.4	11.3	4.7	·
O=C(CCCC(=O)OCC(Cl)=C(Cl)Cl)Nc1cccc(F)c1	-0.7	1.3	-10.1	5.7	-12.3	-0.3	·	·
CCCC(=O)NC(NC(=S)Nc1ccc(S(N)(=O)=O)cc1)C(Cl)(Cl)Cl (stereo unspecified)	-6.1	-6.0	·	4.5	10.1	-10.0	·	·
CCCNC(=O)N(C)C[C@H]1Oc2ncc(C#CC3(O)CCCC3)cc2C(=O)N([C@H](C)CO)C[C@@H]1C	·	·	4.7	·	·	·	·	·
Nc1ccc(S(=O)(=O)NNC(=O)C(=O)NNc2ccccc2)cc1	-3.6	-14.7	1.1	4.2	-13.4	-5.6	·	·
CCN(C[C@H]1N[C@@](CC)(C(=O)OC)[C@H]2C(=O)N(Cc3ccccc3)C(=O)[C@@H]12)C(=O)c1ccc(C(C)(C)C)cc1	·	74.7*	81.7*	2.7	18.0	·	68.2*	55.0*
O=C(Nc1ccc(F)cc1)N1C[C@@H]2[C@H](c3ccccc31)[C@H](CO)N2Cc1cocn1	·	·	-20.4	·	·	·	·	·
CCCCCc1cc(=O)oc2c(C(CCN3CCCC3)c3cc(OC)c(OC)c(OC)c3)c(OC)cc(OC)c12 (stereo unspecified)	44.4	100.3*	2.3	11.5	0.0	51.9	62.2*	39.2*
C[C@@H]1CCCCO[C@H](CN(C)Cc2ccc3c(c2)OCO3)[C@H](C)CN([C@H](C)CO)C(=O)c2cc(NS(=O)(=O)c3ccccc3)ccc2O1	·	·	6.3	·	·	·	·	·
COc1cccc(NC(=O)N[C@H]2C=C[C@@H](CC(=O)Nc3ccccc3)O[C@H]2CO)c1	·	·	-1.2	·	·	·	·	·
C[C@@H]1CN([C@@H](C)CO)C(=O)c2cc(NC(=O)c3ccncc3)ccc2O[C@@H]1CN(C)C(=O)Nc1ccc(F)cc1	·	·	-0.6	·	·	·	·	·
O=C(c1cccc(N2C(=O)C3CC=CCC3C2=O)c1)N1CCCCCC1 (stereo unspecified)	·	13.5	·	2.7	-60.1	·	·	·
C[C@H]1CCCCO[C@H](CN(C)CC2CCCCC2)[C@@H](C)CN([C@@H](C)CO)C(=O)c2cc(NS(=O)(=O)c3cccs3)ccc2O1	·	·	0.1	·	·	·	·	·
COCC#Cc1ccc([C@H]2[C@@H](CO)N3CCCCN(Cc4cccnc4)C[C@H]23)cc1	·	·	27.2	·	·	·	·	·
SMILES	Beta apoptosis	Mdm2-MdmX inh	PAX8 reporter	Gli-Sufu antag	Shn3 inh set2	CSC inhib	Mdm2 MdmX conf	Full FLuc ctr
COC(=O)C[C@@H]1C[C@@H]2c3cc(NC(=O)CC4CC4)ccc3O[C@@H]2[C@@H](CO)O1	·	·	10.7	·	·	·	·	·
NC(=O)CSc1nc(C23CC4CC(CC(C4)C2)C3)nc2ccccc12	-8.0	59.8*	29.1	-5.2	0.1	55.3	37.6	44.8*
N/C(=N\OC(=O)N1CCOCC1)c1ccc(Cl)cc1	-1.4	91.9*	-5.9	-7.5	-13.9	-1.6	60.6*	147.5*
Cc1cc(C)nc(-n2ncc3c2CC(c2ccccc2)CC3=O)n1 (stereo unspecified)	1.1	12.4	10.1	9.2	-9.1	4.2	·	·
CCc1c(C)[nH]n(-c2nc(-c3ccccc3)cs2)c1=O	·	-28.7	-39.7	-3.6	-18.1	-35.2	·	·
COC(=O)c1cnc(Oc2ccc(NC(=O)NC(=O)c3c(F)cccc3F)cc2)cc1C(F)(F)F	0.4	12.7	22.3	-0.1	-3.2	4.8	·	·
CCCCCCCCC[n+]1cccc2c3ccccc3ccc21	111.1*	90.8*	·	-0.6	89.2*	57.6	86.7*	57.4*
C/C(=N\NC(=O)C1CC1)c1ccc(Cl)c(Cl)c1	4.1	-19.2	·	-18.3	-2.7	-13.7	·	·
Cn1cc([N+](=O)[O-])c(C(=O)Nc2nccs2)n1	0.6	57.2*	37.0	4.8	5.8	26.7	16.6	·
CS(=O)(=O)c1ccc(C(=O)OCC(=O)NCc2cccs2)cc1[N+](=O)[O-]	13.1	73.3*	101.0*	5.5	97.2*	·	52.9*	20.8
COc1ccc(S(=O)(=O)N[C@H]2CC[C@H](CCNC(=O)c3ccccc3F)O[C@H]2CO)cc1	·	·	-8.1	·	·	·	·	·
CCc1cnc(N2[C@@H](C#N)[C@H](c3ccc(C#CC(C)C)cc3)[C@@H]2CO)s1	·	·	-9.7	·	·	·	·	·
O=C(Cc1ccc(-n2cccc2)cc1)NCc1cccs1	1.8	54.7*	·	5.8	8.7	52.6	46.5*	67.3*
CC(C)Oc1ccc2c(=O)c(-c3ccccc3)coc2c1	7.2	-268.9	-208.6	-123.5	-50.1	2.6	·	·
COc1cc(C#Cc2c(-c3cncn3C)n(C)c3ccc(-c4ccc(CN5CCOCC5)cc4)cc23)cc(OC)c1	27.5	69.7*	6.4	-1.2	16.0	·	-6.7	·
